Hits are enriched below; roughly 8% of the tested compounds scored in any of these assays.
VP16 counter = VP16 counterscreen qHTS for inhibitors of ROR gamma transcriptional activity. Drosophila S2 Gal4-VP16 UAS-luciferase, luminescence, 20 h. Potency, µM (doses to about 53.6 µM), hits mostly inhibitors. 310,000 compounds, 3.5% hits;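 also: Gal4-VP16 expression switched on by copper sulfate through the metallothionein promoter; nearly all actives have a fitted effect of over 50% in size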
Coupling enz = qHTS Assay for Inhibitors of Fructose-1,6-bisphosphate Aldolase from Giardia Lamblia: Coupling assay counterscreen; coupling enzyme system counterscreen, AmpLite Red fluorescence; 290,000 compounds, 0.67% hits; activity change, negative = inhibition, % at 58.2 µM, hits read low; in the data active = activity change below about -30%
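Final compound at 57.5 uM, incubated 10 min at RT with coupling enzyme reagent (glyceraldehyde-3-phosphate), then 20 min with substrate and AmpLite Red detection. Fluorescence read at 525/598 nm; tests interference with the coupling assay, not aldolase inhibition.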
ELG1 DNA repair = qHTS screen for small molecules that inhibit ELG1-dependent DNA repair in human embryonic kidney (HEK293T) cells expressing luciferase-tagged ELG1 | 330,000 compounds, 2.3% hits | AID 504467, 2011 | Potency, µM (doses to about 46.1 µM), usual class: inhibitors | HEK293T ELG1-luciferase reporter, luminescence, 16 h; DNA damage induced by 5-fluorouridine; also: nearly all actives have a fitted effect of over 55% in size
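In this reporter screen, reduction of luminescence relative to DMSO vehicle indicated activity. Compounds and 5-fluorouridine were added together to 2,000 cells per well, incubated for 16 hr at 37 °C, then developed with ONE-Glo.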
TSHR antag = Antagonists of the Thyroid Stimulating Hormone Receptor: HTS campaign; AID 504810, 2011; 330,000 compounds, 0.2% hits; TSHR-expressing cells, TSH-stimulated cAMP HTRF, 2 h; stronger effect = lower value; Thyrotropin receptor (Homo sapiens), P16473; activity change, negative = inhibition, % at 11.5 µM;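 active = activity change below a set negative limit, meaning inhibition stronger than a set level, cut at about -70% in these data; inconclusive = activity change between two set negative limits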
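Inhibition of cAMP made by TSHR-expressing cells under TSH stimulation (4nM final, EC80; 2 h, 37 deg C) is quantified with a one-step lysis HTRF kit, anti-cAMP cryptate versus cAMP-d2.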
RORg inh = qHTS for inhibitors of ROR gamma transcriptional activity; 310,000 compounds, 5.4% hits; Nuclear receptor ROR-gamma (Mus musculus), P51450; Potency, µM (titrated, usually from 53.6 µM), hits mostly inhibitors; Drosophila S2 Gal4-RORgamma UAS-luciferase reporter, 20 h; also: nearly all actives have a fitted effect of over 60% in size
Target sequence (P51450 whole entry, looked up, the tested form may be a part): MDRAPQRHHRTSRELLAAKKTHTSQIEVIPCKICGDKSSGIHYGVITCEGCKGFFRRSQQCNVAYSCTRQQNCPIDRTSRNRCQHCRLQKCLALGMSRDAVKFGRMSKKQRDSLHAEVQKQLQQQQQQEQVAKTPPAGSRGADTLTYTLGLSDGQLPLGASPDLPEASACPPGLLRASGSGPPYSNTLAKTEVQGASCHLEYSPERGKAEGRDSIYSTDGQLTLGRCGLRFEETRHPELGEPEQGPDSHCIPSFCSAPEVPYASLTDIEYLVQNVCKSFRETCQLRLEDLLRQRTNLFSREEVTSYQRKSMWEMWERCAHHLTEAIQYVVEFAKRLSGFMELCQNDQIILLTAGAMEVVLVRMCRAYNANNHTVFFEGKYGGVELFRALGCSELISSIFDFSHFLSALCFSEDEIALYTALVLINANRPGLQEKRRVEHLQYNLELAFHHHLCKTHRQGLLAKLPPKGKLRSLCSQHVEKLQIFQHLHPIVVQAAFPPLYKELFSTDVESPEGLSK
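Compounds are pin-transferred onto Drosophila Schneider cells expressing a copper-inducible Gal4–ROR gamma transactivation domain fusion. After 1 hr, copper sulfate is added to 700 uM final; luciferase is read 20 hr later.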
Each line names hits and unclear results; the compound was inactive in the other large screens. Unless noted, calls follow the shape of the dose curve; as a rule, active = well fitted curve in the direction sought with a large enough effect; inconclusive = small, poorly fitted or top-dose-only effect, or another doubt; inactive = no such curve, though single readings can be large; an effect the other way counts as inactive or inconclusive.

CC(C)Cn1c(-c2ccccc2F)n[nH]c1=S	VP16 counter 10µM, RORg inh 5.62µM
CCCn1ncc2c(Nc3ccc(C)c(C)c3)ncnc21	VP16 counter inconclusive, ELG1 DNA repair inconclusive
COc1ccc(C(=O)Nc2ccccc2C(=O)NC(Cc2ccc(O)cc2)C(=O)NNC(=O)c2ccccc2)cc1 (stereo unspecified)	ELG1 DNA repair 16µM
CCOC(=O)c1nnsc1Nc1ccc(C)c(C)c1	ELG1 DNA repair inconclusive, RORg inh 0.71µM
O=c1c2ccccc2nc(COc2ccccc2)n1/N=C/c1ccc(O)c(O)c1	ELG1 DNA repair inconclusive
O=C(CS(=O)Cc1ccco1)NCC=CCOc1cc(CN2CCCCC2)ccn1 (stereo unspecified)	none (no result: Coupling enz, ELG1 DNA repair, TSHR antag)
CCOC(=O)c1c(C)oc2cc(Br)c(OC(=O)N3CCOCC3)cc12	ELG1 DNA repair 23µM
O=C(c1ccccc1F)N1CCN(c2ccc([N+](=O)[O-])c(NCc3cccnc3)c2)CC1	ELG1 DNA repair inconclusive
COc1ccc(NC(=O)CC2Nc3cccc4cccc(c34)NC2=O)cc1 (stereo unspecified)	ELG1 DNA repair 23µM
CCOc1cc(C2NN=C(c3ccc(C)cc3)S2)ccc1O (stereo unspecified)	VP16 counter 14.1µM, ELG1 DNA repair inconclusive, RORg inh 1.12µM
Cc1c(C(=O)OCC(=O)NC2CC2)oc2ccc(Br)cc12	none (no result: VP16 counter, Coupling enz, RORg inh)
Cc1ccc(C(=O)N2CC(=O)Nc3ccc(C)cc3C2c2ccccc2)cc1 (stereo unspecified)	RORg inh inconclusive
OC(CNCCc1ccc(C(F)(F)F)cc1)COc1ccc2ccccc2c1 (stereo unspecified)	VP16 counter 11µM, RORg inh 16µM
C[C@H](NC(=O)Cc1cc(F)cc(F)c1)C(=O)N[C@@H](C(=O)OC(C)(C)C)c1ccccc1	none (no result: ELG1 DNA repair, TSHR antag)
CCN1CCCC1Cn1c(-c2ccccc2)nc2c(N3CCOCC3)nc(C)nc21 (stereo unspecified)	none (no result: ELG1 DNA repair, TSHR antag)
Cc1onc(-c2ccccc2Cl)c1C(=O)NNC(=O)c1ccccc1F	ELG1 DNA repair inconclusive
COc1ccc(S(=O)(=O)N2CCCC2CNC(=O)c2cccc(OC)c2)cc1 (stereo unspecified)	none (no result: VP16 counter, Coupling enz, RORg inh)
CC(=O)OC[C@@H]1O[C@@H](O/N=C2/C[C@@H](O)[C@@H](O)[C@@H]3[C@@H]4C(=O)N([C@@H](C)c5ccccc5)C(=O)[C@H]4CC[C@@H]23)[C@H](OC(C)=O)[C@H](OC(C)=O)[C@@H]1OC(C)=O	none (no result: ELG1 DNA repair, TSHR antag)
CCCCn1c(=O)[nH]c(=O)c2c1nc(-c1ccc(-c3ccccc3Br)o1)n2CCOC	ELG1 DNA repair 2.6µM
O=C(Nc1ncc([N+](=O)[O-])s1)c1cccc([N+](=O)[O-])c1	VP16 counter inconclusive, Coupling enz -41, ELG1 DNA repair inconclusive, TSHR antag inconclusive
Cc1ccc(NC(=O)NC2CCCCCCC2)cc1	VP16 counter inconclusive, ELG1 DNA repair inconclusive (no result: Coupling enz)
CN=c1scc(C)n1/N=C/c1ccc(O)cc1O	VP16 counter 1.3µM, ELG1 DNA repair inconclusive, RORg inh 0.63µM
CC(=O)Oc1ccccc1-n1c(C)nc(=O)c(-c2ccccc2)c1C	ELG1 DNA repair inconclusive
Cc1cccc(OCCCC(=O)Nc2nccs2)c1C	RORg inh 3.16µM
C[C@H](NC(=O)c1nc[nH]c1C(=O)N[C@@H](Cc1ccccc1)C(=O)OC(C)(C)C)c1ccccc1	VP16 counter 11µM, ELG1 DNA repair inconclusive, RORg inh 7.1µM
COc1ccc(CCNC(=O)c2ccc(Cl)c(S(=O)(=O)N(C)c3ccccc3)c2)cc1	ELG1 DNA repair 16µM, RORg inh inconclusive
CC(=O)NC12CC3CC(C1)CC(C(=O)OCC(=O)Nc1ncc(Cl)c(C)c1Cl)(C3)C2	none
COc1cccc(/C=N/NC(=O)CSc2ccccc2C)c1OC	none
COc1ccc(O)c(C(=O)CC(=O)c2ccccc2)c1	VP16 counter 13µM, ELG1 DNA repair inconclusive, RORg inh 7.1µM
COc1ccc(CN2CCCC(C(=O)Nc3cccc(-n4cccn4)c3)C2)c(F)c1 (stereo unspecified)	ELG1 DNA repair 16.4µM (no result: Coupling enz)
COC(=O)c1ccc(C(/C=C/[C@@H](C)C(=O)NCCc2c[nH]c3ccccc23)NC(=O)OCc2ccccc2)cc1 (stereo partly specified)	RORg inh inconclusive (no result: ELG1 DNA repair, TSHR antag)
O=C(CC1C(=O)Nc2ccccc2N1CC(=O)N1CCCC1)Nc1ccc(Br)cc1 (stereo unspecified)	none (no result: VP16 counter, Coupling enz, RORg inh)
C=CC[C@@H](CC(=O)N(CCO)Cc1ccccc1)C(=O)N[C@@H](COC(=O)[C@H](CC=C)CC(=O)OC(C)(C)C)Cc1c[nH]c2ccccc12	ELG1 DNA repair inconclusive (no result: VP16 counter, Coupling enz, RORg inh)
O=[N+]([O-])c1ccc(O)c(-c2nn[nH]n2)c1	ELG1 DNA repair inconclusive, RORg inh 10µM
Cc1cccc(-c2n[nH]c(=S)n2-c2ccccc2)c1[N+](=O)[O-]	VP16 counter inconclusive, ELG1 DNA repair inconclusive, RORg inh 12.6µM
CCN(CC(=O)Nc1ccccc1C(F)(F)F)C(=O)CN1C(=O)NC(C)(c2ccccc2)C1=O (stereo unspecified)	none (no result: VP16 counter, Coupling enz, RORg inh)
Cc1ccccc1-c1cc(-c2ccccc2O)n[nH]1	VP16 counter inconclusive, ELG1 DNA repair inconclusive, RORg inh 5.62µM
Cc1ccc(C(=O)N/N=C/c2ccc(-c3cccc(Cl)c3)o2)cn1	VP16 counter 7.08µM, ELG1 DNA repair inconclusive, RORg inh 5.01µM
Cc1ccc(CCC(=O)Nc2nccs2)o1	VP16 counter 28.2µM
CC(C(=O)N1CCCCC1)N(C)CC(=O)Nc1cccc(F)c1 (stereo unspecified)	none (no result: VP16 counter, Coupling enz, RORg inh)
CCCc1c(C(=O)N/N=C/c2ccc(C)s2)nnn1-c1nonc1N	VP16 counter 2.8µM, RORg inh 1µM
CC(=O)c1ccc(OCC(O)CN2CCN(CCN3C(=O)c4cccc5cccc(c45)C3=O)CC2)cc1 (stereo unspecified)	VP16 counter inconclusive, ELG1 DNA repair 23.1µM
COc1ccc(OCc2cc(C(=O)N3CCOCC3)no2)c(Cl)c1	ELG1 DNA repair inconclusive
COc1cccc(Nc2nnc(SCC(=O)Nc3sccc3C(N)=O)s2)c1	ELG1 DNA repair 14.6µM, RORg inh inconclusive
NS(=O)(=O)c1ccc(CCNC(=O)CSc2nc3ccsc3c(=O)n2CCCCCC(=O)O)cc1	RORg inh 7.94µM
Cc1ccc(C(=O)/C=C/C(=O)O)cc1	VP16 counter 7.9µM, RORg inh 11µM
Cc1ccsc1/C=N/NC(=O)c1ccncc1	VP16 counter 7.08µM, RORg inh 3.55µM
COc1cc(C(C)C)c2c(c1)S(=O)(=O)N(COc1cc(=O)n3cccc(OCCN4CCCCC4)c3n1)C2=O	VP16 counter inconclusive (no result: ELG1 DNA repair, TSHR antag)
Nc1c(C(=O)Nc2ccccc2)nnn1-c1ccc2c(c1)OCCO2	VP16 counter inconclusive, ELG1 DNA repair inconclusive, RORg inh 10µM
CC1=C(C)C(=O)C(N2CCOCC2)=CC1=O	VP16 counter inconclusive, Coupling enz -60, ELG1 DNA repair inconclusive, RORg inh 22µM
COC(=O)C1=C(C(=O)OC)[C@@H]2N(Cc3ccccc3)c3ccccc3[C@@]23C[C@@H](C(=O)OC)N(S(=O)(=O)c2ccc(Br)cc2)C3=N1	none (no result: VP16 counter, ELG1 DNA repair, TSHR antag, RORg inh)
Cc1ccc(C(=O)NC(=S)Nc2ccc(N3CCOCC3)cc2)cc1C	VP16 counter inconclusive, ELG1 DNA repair 10.3µM, RORg inh 2µM

Screening results from PubChem.
